# Source: PubChem BioAssay (NCI)
# About 83,000 compounds went through this panel and 20% of them were active in at least one assay; those are over-represented in the sample as a whole.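 Negative percent growth values reflect cell death: -40 means 40% of the cells present at the start died, and -100 means all died.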 A number with no mark means an inactive call. Activity calls are given as the source filed them. The calls were made as follows: active = growth percent below 10; inactive = the rest.
# What was measured:
# Experiment in all cases: NCI-60 one-dose screen, 48 h (100 = growth as untreated, 0 = no growth, -100 = all killed)
# Conditions in all cases: 10 µM unless noted
# [1] = tested on: SR leukemia
# [2] = tested on: RPMI-8226 leukemia
# [3] = tested on: OVCAR-8 ovarian
# [4] = tested on: OVCAR-5 ovarian
# [5] = tested on: OVCAR-4 ovarian
# [6] = tested on: SK-OV-3 ovarian
# [7] = tested on: IGROV1 ovarian
# [8] = tested on: OVCAR-3 ovarian
# [9] = tested on: HS 578T breast
# [10] = tested on: NCI/ADR-RES ovarian
Compound,growth [1],growth [2],growth [3],growth [4],growth [5],growth [6],growth [7],growth [8],growth [9],growth [10]
CC(O)/C=C/C=C/C(O)CC/C=C/C(=O)NCC(C)(C)O (stereo not given),66.4%,100%,93.3%,113%,106%,111%,117%,115%,99.8%,109%
COc1ccc(/C=C\c2nc3ccccc3s2)cc1OP(=O)(O)O,16.7%,22.7%,40.2%,75.4%,72.6%,84.2%,37.9%,0.859% (active),14.8%,14.4%
COc1ccc(CNCCN2C(=O)c3ccc4c5c(ccc(c35)C2=O)C(=O)N(CCNCc2ccc(OC)cc2)C4=O)cc1,-29.4% (active),-35.2% (active),-67.3% (active),-72.7% (active),-99.5% (active),-68.1% (active),-58.4% (active),–,-41.1% (active),-25.9% (active)
COc1ccc(-c2nn(Cc3ccccc3)c3c2-c2oncc2CC3)cc1OC,63.2%,98.5%,89%,103%,86.8%,137%,124%,113%,–,82.6%
CC(=O)N1c2ccccc2NC2=C(C(=O)N(Cc3ccccc3)C2(C)C)C1c1ccco1 (stereo not given),23.3%,23.4%,26.1%,25.9%,48.8%,22.7%,26.8%,–,10.7%,82.9%
O=C1NC(=S)NC(=O)C1=Cc1cccc(C=C2C(=O)NC(=S)NC2=O)c1,96.9%,101%,104%,110%,105%,110%,107%,–,103%,102%
Clc1nc(Cl)c2ncn(CC3(Cn4cnc5c(Cl)nc(Cl)nc54)COC3)c2n1,-76.1% (active),-63.5% (active),-83.7% (active),-86% (active),-87.9% (active),-99.8% (active),-93.3% (active),-93.3% (active),-43.8% (active),-57.4% (active)
CC1(C)CCCN1CCCN1c2ccccc2Sc2ccc(Cl)cc21,35.7%,28.6%,95.8%,89.3%,53.2%,75.5%,60.2%,68.5%,76.6%,61%
Cc1[nH]c(C(=O)Nc2ccccc2OCc2cccc(C(=O)NCCN)c2)c(Cl)c1Cl,-15.8% (active),30.1%,37.9%,104%,98.1%,108%,71.1%,76.4%,92.6%,94.3%
O=S(=O)(NCCCNc1nccc(-c2c(-c3ccc(F)c(O)c3)nc3sccn23)n1)c1ccc(F)cc1,-7.44% (active),-47.7% (active),-11.9% (active),24.4%,3.86% (active),17.9%,0.863% (active),–,3.15% (active),48.2%
Clc1ccc(N2N=C(c3cccc(Nc4ccncc4)c3)CC2c2ccc3c(c2)OCO3)cc1 (stereo not given),6.11% (active),44.1%,26.7%,73.9%,44.7%,54.8%,20.7%,23.5%,68.9%,31.2%
Clc1ccc(N2N=C(c3cccc(Nc4ccncc4)c3)CC2c2ccc(Br)cc2)cc1 (stereo not given),1.87% (active),-2.67% (active),-18.7% (active),77.8%,0.0501% (active),85.7%,3.01% (active),37.7%,60.5%,39.6%
O=C(c1ccccc1)N1N=C(c2ccc(-n3ccc(C(F)(F)F)n3)cc2)CC1c1ccc[nH]1 (stereo not given),66.7%,74.7%,93.7%,83.4%,110%,128%,95.8%,103%,95.4%,90.2%
Nc1ccccc1NC(=O)c1ccc(CN2CCC/C(=C\c3cccc(Cl)c3)C2=O)cc1,10.4%,-18.7% (active),10.2%,36.7%,33.7%,13.1%,17.8%,5.7% (active),43.1%,5% (active)
COc1ccc(/C=C2\COc3ccc(-c4ccccc4)cc3C2=O)cc1O,-10.8% (active),-21.6% (active),13.1%,53.7%,80.5%,57.6%,7.03% (active),2.7% (active),-1.69% (active),22.6%
O=C(O)CCCCCCCCCCCCCCC(=O)O,101%,93.8%,97.2%,109%,120%,102%,100%,101%,–,103%
Clc1cc(Cl)cc(N2N=C(c3cccc(Nc4ccncc4)c3)CC2c2ccc(Br)cc2)c1 (stereo not given),3.33% (active),21.3%,-13.7% (active),77.2%,2.37% (active),83.3%,12.3%,57.6%,46.7%,51.2%
Cc1c2c(cc[n+]1Cc1ccc(F)cc1)c1ccc(OCc3cccc(F)c3)cc1n2Cc1cccc(F)c1,-48.7% (active),-33% (active),-81.6% (active),4.86% (active),-80.8% (active),2.43% (active),-67.4% (active),-98.5% (active),-40.9% (active),85%
C#CC(=O)Nc1cccc(Nc2nc3c(c(NCc4ccccc4)n2)CCCC3)c1,-27% (active),-23.7% (active),-89.6% (active),-45% (active),-95.3% (active),-98.5% (active),-42.6% (active),-82.9% (active),-5.41% (active),5.07% (active)
O=C1c2ccccc2-c2c1c1c(NCCCO)nc3ccccc3c1n2Cc1ccccc1,5.22% (active),46.2%,25.9%,45.6%,10.7%,23.8%,15.7%,14.4%,–,3.37% (active)
C#CCn1cc(C=C2C(=O)NC(=S)NC2=O)c2cc(Cl)ccc21,4.92% (active),-14.9% (active),12.1%,56.9%,56.1%,81.7%,-40.6% (active),-36.4% (active),-0.874% (active),19.5%
CCOC(=O)c1c(SC)nn(-c2cc(=O)[nH]c3ccc(Br)cc23)c1N,91%,101%,95.6%,112%,86.2%,98.5%,102%,105%,91.8%,100%
O=C1c2ccccc2C(=O)c2c(NCCN=Cc3ccccc3O)cccc21,-33.2% (active),78.8%,21%,78.9%,72.1%,56.9%,51.9%,72.3%,43.4%,59.9%
COc1cc(C2CC(c3cccc(Nc4ccncc4)c3)=NN2c2ccccc2)cc(OC)c1OC (stereo not given),2.93% (active),7.32% (active),66.6%,89.3%,41.2%,74%,55%,56.2%,64.2%,66.3%
COc1cc(NCCCN(CC(C)C)C2CCCC2)c2ncccc2c1,16.8%,35.5%,59.2%,96.3%,22.5%,84.6%,50.6%,52.6%,–,71.8%
COc1cnccc1-c1nc2ccc3[nH]ncc3c2c2c1CCCC2,8.78% (active),61.6%,69.1%,74.8%,85.9%,41.9%,33.4%,–,-1.02% (active),64.2%
CCOc1ccc(/C=N/Nc2cc(C)nc3ccc(Cl)cc23)cc1,-9.13% (active),-1.34% (active),45.2%,79.2%,56.8%,84.1%,45.4%,–,92.3%,45.9%
COc1ccc(/C=C(/c2ccccc2)[N+](=O)[O-])cc1,-19.1% (active),-28% (active),-7.29% (active),-59.6% (active),-59.5% (active),9.1% (active),-26.1% (active),-96.5% (active),14.4%,7.74% (active)
